Most compounds without a hit are left out; they make up all but 8.9% or so of the library.
DRD3 antagonist: qHTS of D3 Dopamine Receptor Antagonist: qHTS; D3R cells, DiscoveRx beta-arrestin luminescence, antagonist mode; active compounds read low; max response, negative = inhibition, %; 360,000 compounds, 2.5% hits; AID 652054, 2013; in the data active = max response below about -50%; inconclusive = no clear call, values can overlap the other calls
Target sequence (P35462 whole entry, looked up): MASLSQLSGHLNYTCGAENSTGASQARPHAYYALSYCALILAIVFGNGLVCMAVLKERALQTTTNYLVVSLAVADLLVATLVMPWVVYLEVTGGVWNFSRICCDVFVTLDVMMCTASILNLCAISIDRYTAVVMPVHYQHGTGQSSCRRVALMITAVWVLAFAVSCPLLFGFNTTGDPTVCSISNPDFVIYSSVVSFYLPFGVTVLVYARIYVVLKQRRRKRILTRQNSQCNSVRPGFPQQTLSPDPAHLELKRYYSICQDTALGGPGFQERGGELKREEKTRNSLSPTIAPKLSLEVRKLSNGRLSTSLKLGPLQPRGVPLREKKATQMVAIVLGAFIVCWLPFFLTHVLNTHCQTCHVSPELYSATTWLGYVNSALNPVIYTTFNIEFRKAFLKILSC
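Cells plated overnight at 1500 cells/well, then exposed to library compounds with dopamine controls for 90 minutes at 37 degrees C. DiscoveRx reagent added for 30–60 minutes at room temperature; luminescence read, quantitative HTS format.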
KB-V1 MDR tox: qHTS assay for MDR1-selective chemotherapeutics: Primary screen using the drug-selected MDR subline cells KB-V1. KB-V1 MDR cells viability, CellTiter-Glo, 72 h. Potency, µM (titrated, usually from 46.1 µM), usual class: cytotoxic. 400,000 compounds, 3.4% hits. AID 1347076, 2019; note: nearly all actives have a fitted effect of over 60% in size
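KB-V1, DMEM (no phenol red) + 10% FBS; cpd pin-transferred, titration series; 72 h, 37 degrees C; CellTiter-Glo, luminescence. Data normalized, curve-fit.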
SW480 rereplic: A quantitative high throughput screen for small molecules that induce DNA re-replication in SW480 colon adenocarcinoma cells; 340,000 compounds, 1.8% hits; Potency, µM (top dose mostly 46.1 µM), most hits filed as activators; SW480 DNA re-replication, Hoechst DNA content imaging, 48 h; note: nearly all actives have a fitted effect of over 55% in size
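Image-based read-out: total Hoechst fluorescence of nuclei (405 nm excitation, 500-530 nm emission), with hits raising the fraction of high-intensity nuclei. SW480 colon cells incubated 48 hr with compounds at 37 C.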
KB-3-1 cytotox: qHTS assay for MDR1-selective chemotherapeutics: Primary screen using the parental adenocarcinoma cell KB-3-1; 400,000 compounds, 1.4% hits; KB-3-1 viability, CellTiter-Glo ATP luminescence, 72 h; Potency, µM (doses to about 46.1 µM), usual class: cytotoxic; note: nearly all actives have a fitted effect of over 60% in size
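Parental KB-3-1 adenocarcinoma cells in phenol-red-free DMEM with 10% FBS were pin-treated with compounds at several concentrations, incubated 72 h at 37 °C, and viability read by CellTiter-Glo luminescence; concentration-effect curves were fitted after normalization.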
D3 ag: qHTS of D3 Dopamine Receptor Agonist: qHTS; D(3) dopamine receptor (Homo sapiens), P35462; D3R DiscoveRx beta-arrestin cells, luminescence, 90 min; max activation, %; 410,000 compounds, 0.58% hits; in the data active = max activation above about 30%
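Agonist-mode cell screen: cells plated at 1500/well and incubated overnight at 37 °C, then exposed to library compounds for 90 min at 37 °C. Detection reagent was added for 30–60 min at room temperature, and luminescence was read.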
MCF10A rerep: A quantitative high throughput screen for small molecules that induce DNA re-replication in MCF 10a normal breast cells. MCF 10A DNA re-replication, Hoechst nuclear intensity, 48 h. Potency, µM (series often up to 46.1 µM), usual class: activators. 350,000 compounds, 2.9% hits. AID 624296, 2012; note: nearly all actives have a fitted effect of over 50% in size
A number is an active result; . = inactive; ? = inconclusive; / = no result shown; ! = not confirmed by another sample; [ ] = another dose, or the depositor's remark. Unless noted, calls come from the whole dose curve; as a rule, active = well fitted curve in the direction sought with a large enough effect; inconclusive = small, poorly fitted or top-dose-only effect, or another doubt; inactive = no such curve, though single readings can be large; an effect the other way counts as inactive or inconclusive.

SMILES	DRD3 antagonist	KB-V1 MDR tox	SW480 rereplic	KB-3-1 cytotox	D3 ag	MCF10A rerep
Cn1c(SCC(=O)N2CCN(c3ccccc3)CC2)nnc1-c1ccncc1	.	.	.	.	.	.
COCCCNCCOc1ccc(C)cc1[N+](=O)[O-]	-84	.	.	.	.	.
COc1ccc(C2=Nn3c(nnc3-c3ccccc3)SC2)cc1OC	.	?	.	.	.	?
CC(=O)Nc1ccc(C=NNc2ccc([N+](=O)[O-])cc2S(=O)(=O)Nc2ccccc2C(=O)O)cc1	.	.	.	.	.	20.6µM
O=C(O)c1ccc(S(=O)(=O)/N=C2\C=C(Nc3ccccc3F)C(=O)c3ccccc32)cc1	-106.5	?	6.51µM	?	.	1.46µM
Cc1ccnc(Nc2nc(-c3c(C)nc4sccn34)cs2)c1	.	?	.	?	.	?
Cc1c(O)ccc(/C=N/Nc2ncccc2[N+](=O)[O-])c1O	.	?	.	?	.	.
CCCCNC(=O)c1onc(CSc2ccccc2)c1C(=O)NCCCC	.	.	.	.	42	.
CCc1ccc(-n2nc(C)c3c(C)cc(=O)n(CC(=O)Nc4ccc(C(C)=O)cc4)c32)cc1	/	.	/	.	.	/
COC(=O)c1ccc(COc2cc([N+](=O)[O-])cc3cccnc23)o1	.	.	.	.	.	.
CN(C)c1ccc(-c2nn3c(-c4ccccc4Cl)nnc3s2)cc1	.	1.2µM	1µM	0.58µM	.	?
CC(C)c1nc2ccc(C(=O)NCc3ccc(F)cc3)cc2o1	/	/	/	/	.	/
CCOc1ccc(-c2c(C)nn3c(C)c(C(=O)NC(C)c4ccccc4)cnc23)cc1OCC (centres undefined)	/	.	/	.	.	/
CCOC(=O)[C@]12CCC=C1N(Cc1ccco1)C(=O)[C@H](CC(=O)N1CCOCC1)C2	.	.	/	.	.	/
CC(SC(C)C(=O)NN=Cc1cccc(Cl)c1)C(=O)NN=Cc1cccc(Cl)c1 (centres undefined)	.	?	9.2µM	?	.	4.1µM
CC[C@@H](C(=O)[C@@H](C)[C@@H](O)[C@H](C)CCc1ccc(C)c(O)c1C(=O)O)[C@H]1O[C@](CC)([C@H]2CC[C@](O)(CC)[C@H](C)O2)C[C@@H]1C	.	?	?	?	207.5	?
CN1CCN(C(=O)c2ccccc2N(Cc2ccccc2)S(=O)(=O)c2ccccc2)CC1	-60	.	.	.	.	.
Cc1cc2ncc(C(N)=O)cn2n1	.	.	4.1µM	.	.	.
COc1ccc(-n2nnnc2C(CCc2ccccc2)N2CCN(C/C=C/c3ccccc3)CC2)cc1 (centres undefined)	-76	?	/	.	.	/
Cn1ccc2ccc(C3=CC(=O)C[C@H](c4ccc(F)cc4)C3)cc21	.	.	.	.	.	?
CC(=O)NC(CC(C)C)C(=O)NC(Cc1ccccc1)C(N)=O (centres undefined)	.	.	.	.	30	.
CN(C)S(=O)(=O)c1cccc(NC(=S)NC23CC4CC(CC(C4)C2)C3)c1	.	.	?	.	.	?
O=C(C[n+]1ccc2ccccc2c1)Nc1cc(C(F)(F)F)ccc1Cl	-68	.	?	.	.	.
Cc1cc(C)n(CC(=O)c2cccc([N+](=O)[O-])c2)n1	-57.5	.	?	.	.	.
COc1ccc(NS(=O)(=O)c2cccc3nonc23)c(OC)c1	.	?	0.517µM	.	.	.
SMILES	DRD3 antagonist	KB-V1 MDR tox	SW480 rereplic	KB-3-1 cytotox	D3 ag	MCF10A rerep
CSc1ccc2c(c1)N(CCC1CCCCN1C)c1ccccc1S2 (centres undefined)	-89	?	/	.	.	.
O=C(CCCOc1ccccc1)N1CCc2ccccc2C1	.	.	.	.	.	.
NCc1ccccc1CC(=O)N[C@@H]1C(=O)N2C(C(=O)O)=C(CSc3nnnn3CC(=O)O)CS[C@H]12	/	/	/	/	.	/
CCOc1cc(C)nc(NCc2ccccc2)n1	.	.	?	.	.	12µM
CC(=O)[C@]1(O)Cc2c(O)c3c(c(O)c2[C@@H](O[C@H]2C[C@H](N)[C@H](O)[C@H](C)O2)C1)C(=O)c1ccccc1C3=O	?	1.84µM	.	0.0731µM	.	.
CCn1c(N2CCN(CC(=O)c3c(C)n(C)c4ccc(OC)cc34)CC2)nc2c1c(=O)[nH]c(=O)n2C	.	.	.	21µM	.	.
Cn1c(=O)oc2cc(S(=O)(=O)Nc3ccccc3)ccc21	.	.	.	.	.	.
CSc1nnc(-c2sc3cc(C(F)(F)F)cnc3c2-c2ccccn2)n1C	.	18µM	.	?	.	.
Cc1cccc(-c2nsc(SCC(=O)N3CCCC3)n2)c1	.	16µM	.	.	.	.
Cc1cc(C(=O)CN2C(=O)C(=O)N(CCC3=CCCCC3)C2=O)c(C)n1C	.	23.1µM	.	.	.	.
O=C1Cc2cc(S(=O)(=O)N3CCN(c4cccc(C(F)(F)F)c4)CC3)ccc2N1	/	.	/	.	/	/
CC(c1nc2ccccc2o1)N1C(=O)c2ccccc2C1=O (centres undefined)	-53	.	.	.	.	.
CCOC(=O)c1c(NC(=O)COc2ccc(C)cc2C(C)(C)C)sc2c1CCC(C)C2 (centres undefined)	/	/	/	/	.	/
CCOC(=O)N1CCN(S(=O)(=O)c2ccc(OCC)cc2)CC1	.	16µM	.	.	.	.
COc1ccc(N2CCN(C(=O)c3nn(-c4ccc(C)cc4)c(=O)n(C)c3=O)CC2)cc1	/	.	/	.	.	/
COc1ccc(CCNC(=O)c2ccc(CS(=O)(=O)c3ccc(Cl)cc3)o2)cc1OC	.	2.59µM	?	.	.	.
C#Cc1ccccc1OCCCN1CCC(C(O)(c2ccccc2)c2ccccc2)CC1	?	?	/	?	.	/
Cc1ccc(C)c(N2CCN(C(=O)CCc3c(C)nn(-c4ccc(N5CCCC5)nn4)c3C)CC2)c1	/	/	/	/	.	/
CCN(CC)CC(O)COCCC12CC3CC(CC(C3)C1)C2 (centres undefined)	.	.	?	.	.	?
O=C(CCN1CCN(c2ccccc2)CC1)Nc1cccc(Br)c1	-73	.	.	.	.	.
CN(Cc1ccco1)Cc1ccc(O)c2ncccc12	/	.	?	.	/	.
COC(=O)c1c(C)oc2ccc(N(C(=O)c3ccncc3)S(=O)(=O)c3ccc(OC)cc3)cc12	/	/	/	/	.	/
Cc1ccc(-n2nc(C)c3c(C(=O)NCCc4ccc(S(N)(=O)=O)cc4)cc(C)nc32)cc1	/	?	/	.	.	/
COc1cc(OC)c(C=NNC(=S)NC23CC4CC(CC(C4)C2)C3)c(OC)c1	?	5.2µM	?	.	.	?
